The record followed here is the OligoGym collection.

Holding throughout (assay): pooled miR-30 sensor sort-seq; sequence = guide strand
Conditions in all cases: shRNA

Test [1] deals with DNAJC13.
Test [2] addresses DNMT3L.
Test [3] addresses DPP3.
Test [4] has as its target DPPA5.
In test [5] the target is DPM2.
Test [6] concerns the target DPP9.
Test [7] addresses DPRX.
The target of test [8] is DUSP5.
The target in test [9] is DUSP3.
In test [10] the target is EAPP.
Note: reference of the scale not given here.

With TTGTCTCTAACATGCATCCGAT, in [1], the sensor-assay potency score (higher = more potent) was -1.12.

Take TATGCAATAAGATCTCTGCCTG: the sensor-assay potency score (higher = more potent) in test [2] is -0.0706. Consider TTCCTTACGCAGCAGCACCGTG, for which, in test [3], the sensor-assay potency score (higher = more potent) was -1.18. In test [4], TTTCAGGTCTTCGGGAACTTTC had a sensor-assay potency score (higher = more potent) of -1.57. TAAACCACGACCTCGGTGAGGT: the sensor-assay potency score (higher = more potent) in test [4] was -0.536. The sequence TAGTAGGTGAAGATGATCAGGC displayed a sensor-assay potency score (higher = more potent) in test [5] of 0.327. AAGATCTCCAGCACTTGCGGGT gave a sensor-assay potency score (higher = more potent) in [3] of -0.379.

TTTGAGCATCCCTCGCTCCTGG: in test [4], the sensor-assay potency score (higher = more potent) is -0.61. Regarding TGAAGCTCTCTATATACTGGGC, in test [3], the sensor-assay potency score (higher = more potent) was -0.35.

TGTTGGAGTAAACACCCGCGGC returned a sensor-assay potency score (higher = more potent) in [3] of -1.37.

As for TAGTTGGGGATGTTGATGCCGG, the sensor-assay potency score (higher = more potent) in test [3] was -0.85. As for ATGTCATGAACATTGATCCAGA, the sensor-assay potency score (higher = more potent) in test [6] was -1.2.

In [5], ATGAACAGTCCCACAAACAGGA registered a sensor-assay potency score (higher = more potent) of -0.342. TTCGAGATCCGTCCGGGCCGAA returned a sensor-assay potency score (higher = more potent) in test [4] of -1.6. In [3], TTGTCCTTCTCAAAGGTTGGGG had a sensor-assay potency score (higher = more potent) of -0.0545. The sequence TAGAGGAGGGAGTTCTCTCGGC showed a sensor-assay potency score (higher = more potent) in test [6] of -0.587. In turn, ATGGACTGGAGCATCCACTTGG gave a sensor-assay potency score (higher = more potent) in [4] of -0.436.

On to TTAATGTGTCTACTTCTTCCAC, for which the sensor-assay potency score (higher = more potent) in [6] was -0.494. In test [5], TGAACAGTCCCACAAACAGGAG yielded a sensor-assay potency score (higher = more potent) of -1.56.

Regarding TCTTCCTTTCTTCTAGCGCAGG, in [6], the sensor-assay potency score (higher = more potent) is -1.35. For the sequence TTGTAGTTGCCCATGTTGGAGT, the sensor-assay potency score (higher = more potent) in [3] was -1.16. For TCTTCGGGAACTTTCACCCACG, the sensor-assay potency score (higher = more potent) in test [4] was -0.874. With TCGCTGTGGAAGTCGTAGGAGG, the sensor-assay potency score (higher = more potent) in test [6] was -1.41.

In test [6], AATACTGTGTCTCTCGTTGGGG showed a sensor-assay potency score (higher = more potent) of 0.209. For the sequence TTGTCCTGGATCCAGAAGCGGG, the sensor-assay potency score (higher = more potent) in test [3] is -1.46. Take TCGTCCTGTACGAAGAGCTTGC: the sensor-assay potency score (higher = more potent) in test [3] is -0.841. Same read-out and setting: in the case of AAGTTGGGAACAAACTTGGTGT it was -0.148.

For the sequence TAATGTGTCTACTTCTTCCACG, the sensor-assay potency score (higher = more potent) in test [6] turned out to be 0.224. TTGGTCTTCAGCATCACATAGG registered a sensor-assay potency score (higher = more potent) in [5] of -0.278. TTTGAAGGAGTTATTCACCAGC: in test [6], the sensor-assay potency score (higher = more potent) was -0.354. For TTGGTGTCACCAAAGGACTTGT, the sensor-assay potency score (higher = more potent) in test [3] was -0.525.

Turning to ATGAACATTGATCCAGACGTTG, the sensor-assay potency score (higher = more potent) in [6] was -1.33.

Sequence TCGACCTCTTTGAAGAGCCGGG came in with a sensor-assay potency score (higher = more potent) in test [3] of -0.473. TTATTCACCAGCTGCACCTGGG yielded a sensor-assay potency score (higher = more potent) in test [6] of -0.396. In [7], TATATATTAGGATCTCGGCAGC registered a sensor-assay potency score (higher = more potent) of -0.886. AGGGATTCGAGATCCGTCCGGG registered a sensor-assay potency score (higher = more potent) in test [4] of -0.916. As to TGTAAGGGATTCGAGATCCGTC, in [4], the sensor-assay potency score (higher = more potent) is -0.0102. In test [6], TTATAAAAGAATAAGAATCGAC yielded a sensor-assay potency score (higher = more potent) of -0.653. The same measure, in the same setting: as for TAGCTGACCACGTAGAGGTGGT, the figure is -0.544. Take TTGAGCATCCCTCGCTCCTGGC: in test [4], the sensor-assay potency score (higher = more potent) was -0.972. On the same count and under the same terms, in the case of TGGAGCATCCACTTGGTCCGGA it was -0.524; in that of TTCGGGAACTTTCACCCACGGC, -1.56. In test [8], TCCTCTCGCAGCTTCTGCCAGT gave a sensor-assay potency score (higher = more potent) of -1.18. Same read-out and setting: in the case of TTGAGTGGGTAGGCACCGGTGC it was -0.999; in that of TTGAGGAAGTAGACCCGCGGGC, -0.647. Take TCTGTCATTGAGCTGGCAGAGC: the sensor-assay potency score (higher = more potent) in test [9] is -1.17. TTAAAAACAAAAATCACAGTTG: the sensor-assay potency score (higher = more potent) in test [8] stood at 0.309. With TATATATCATCGTAGTACCTTG, the sensor-assay potency score (higher = more potent) in test [10] was -0.621. In test [8], ATTCCGAGTAGAAAGTCTCATA had a sensor-assay potency score (higher = more potent) of -1.1.

The sequence TTTGAGGAAGTAGACCCGCGGG registered a sensor-assay potency score (higher = more potent) in [8] of -0.969. On the same count and under the same terms, in the case of TTGTAGTGTAGGTGGGTCGCGC it was -0.607. Still for that read-out and setting: as for TACAGTAGTCAGCACATGCTGT, the figure is -0.0745; as for TAGTGTAGGTGGGTCGCGCAGG, -0.939.

In test [10], TTTCTTCCACATCTGTCTCTGC had a sensor-assay potency score (higher = more potent) of -0.196. Sequence TCTCACTCTCAATCTTCTCTTG registered a sensor-assay potency score (higher = more potent) in [8] of -0.536. Consider AAAGACTTCATCCTTGTCGTAG, for which, in test [10], the sensor-assay potency score (higher = more potent) was -0.0566. Turning to TTGGTCACCTGTACTGCTCTGT, the sensor-assay potency score (higher = more potent) in [10] is 0.00284. Take TGTGATGCCGGAGTCCTTGTAG: in test [9], the sensor-assay potency score (higher = more potent) stood at 0.0865. The sequence TAATTCAGCTTCCATCTCCTTT had a sensor-assay potency score (higher = more potent) in [10] of -0.368. With TATGTGATGCCGGAGTCCTTGT, the sensor-assay potency score (higher = more potent) in test [9] is -1.17.
